Data as given in PubChem BioAssay (NCATS).
Where “and” joins values, the source holds several entries; their conditions need not be identical. Equal entries are not always repeated. Results filed as inconclusive are left out. A call without a number means that no potency is given here. A number with no mark means an inactive call. Calls of active or inactive are those of the source. Calls come from the whole dose curve; as a rule, active = well fitted curve in the direction sought with a large enough effect; inconclusive = small, poorly fitted or top-dose-only effect, or another doubt; inactive = no such curve, though single readings can be large; an effect the other way counts as inactive or inconclusive.

How the values were obtained:
[1] = target: Cellular tumor antigen p53 (Homo sapiens) (UniProt P04637); experiment: Primary qHTS for small molecule compounds that upregulate eGFP-tagged delta133p53alpha (in N-terminal) cells. (AID 2060322); settings: NCI-H358 eGFP-delta133p53alpha fluorescence, 24 h; activation: hits give high values; note: nearly all actives have a fitted effect of over 75% in size; note: potency is the fitted concentration of half-maximal effect;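 for activation: cells pre-induced with doxycycline then dosed without doxycycline; series mostly up to about 56 µM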
Procedure, shortened: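 NCI-H358 cells pre-induced 24 h with 10 ng/ml doxycycline for eGFP-delta133p53alpha, plated dox-free and exposed 24 h at 37C to titrated compounds. Fixed, Hoechst-stained; gated GFP peak intensity by laser scanning cytometry, normalized to DMSO (0%) and 57.5 uM 5-azacytidine (100%).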

[2] = target: Aldehyde dehydrogenase, mitochondrial (Homo sapiens) (UniProt P05091); experiment: qHTS for Inhibitors of the Aldehyde Dehydrogenase Family (ALDH2) Primary screen (AID 2061308); note: nearly all actives have a fitted effect of over 55% in size
[3] = target: Retinaldehyde dehydrogenase 3 (Homo sapiens) (UniProt P47895); experiment: qHTS for Inhibitors of the Aldehyde Dehydrogenase Family (ALDH1A3) Primary screen (AID 2061315)
[4] = BET inhibitor-based combinations targeting novel dependencies in MECOM-rearranged (r) AML: SET-2 cell line (AID 2202231); settings: SET-2 AML cells viability, CellTiter-Glo luminescence, 48 h; viability: hits give low values, concentration not given here; note: nearly all actives have a fitted effect of over 35% in size; note: potency is the fitted concentration of half-maximal effect
Procedure, shortened: (§1)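 Each compound was tested at eleven concentrations on cells seeded at 500/well. After two days' incubation, ATP-based luminescence reported viability; responses relative to DMSO and blank wells yielded AUC and cell-line-centred Z-AUC.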

[5] = BET inhibitor-based combinations targeting novel dependencies in MECOM-rearranged (r) AML: OCI-AML3 cell line (AID 2202232); settings: Potency: OCI-AML3 viability; note: nearly all actives have a fitted effect of over 35% in size; note: potency is the fitted concentration of half-maximal effect
Procedure, shortened: as §1

[6] = BET inhibitor-based combinations targeting novel dependencies in MECOM-rearranged (r) AML: MV-4-11 cell line (AID 2202233); note: nearly all actives have a fitted effect of over 45% in size; note: potency is the fitted concentration of half-maximal effect
Procedure, shortened: (§2)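 First, 500 cells per well were seeded; next, drugs were pinned as 11-point doses; then plates sat 48 hr in the incubator; finally CellTiter-Glo was added and luminescence read, with AUC and Z-AUC computed.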

[7] = BET inhibitor-based combinations targeting novel dependencies in MECOM-rearranged (r) AML: HNT-34 cell line (AID 2202234); note: nearly all actives have a fitted effect of over 35% in size; note: potency is the fitted concentration of half-maximal effect
Procedure, shortened: as §2

[8] = BET inhibitor-based combinations targeting novel dependencies in MECOM-rearranged (r) AML: UCSD-AML1 cell line (AID 2202235); note: nearly all actives have a fitted effect of over 40% in size; note: potency is the fitted concentration of half-maximal effect
Procedure, shortened: as §2

[9] = BET inhibitor-based combinations targeting novel dependencies in MECOM-rearranged (r) AML: AML-191 cell line (AID 2202236; note: nearly all actives have a fitted effect of over 35% in size; note: potency is the fitted concentration of half-maximal effect)
Procedure, shortened: as §1

[10] = BET inhibitor-based combinations targeting novel dependencies in MECOM-rearranged (r) AML: AML-194 cell line (AID 2202237; note: nearly all actives have a fitted effect of over 40% in size)
Procedure, shortened: as §1

Chain of Cellular tumor antigen p53 (Homo sapiens) (P04637 whole entry, looked up): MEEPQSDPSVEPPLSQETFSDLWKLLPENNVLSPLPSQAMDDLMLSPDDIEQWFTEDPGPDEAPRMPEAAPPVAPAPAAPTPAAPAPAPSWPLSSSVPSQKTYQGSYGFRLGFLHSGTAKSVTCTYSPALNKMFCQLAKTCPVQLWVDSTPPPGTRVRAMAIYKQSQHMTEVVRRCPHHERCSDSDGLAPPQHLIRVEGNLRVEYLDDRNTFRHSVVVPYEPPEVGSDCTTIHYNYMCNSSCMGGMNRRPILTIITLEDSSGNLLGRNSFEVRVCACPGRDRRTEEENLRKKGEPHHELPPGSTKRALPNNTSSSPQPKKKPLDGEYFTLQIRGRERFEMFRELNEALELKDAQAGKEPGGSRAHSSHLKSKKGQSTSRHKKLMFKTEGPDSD

Row | Structure (SMILES) | activation [1] | Potency [2] | Potency [3] | viability [4] [%] | Potency [5] | Potency [6] | Potency [7] | Potency [8] | Potency [9] | Potency [10] | Potency [4] | Potency [1]
1 | CNC(=O)c1c(-c2ccc(F)cc2)oc2cc(N(CCO)S(C)(=O)=O)c(C3CC3)cc12 | -6.02% and -15.2% | inactive | inactive | 119 | inactive | inactive | inactive | inactive | inactive | inactive |  | 
2 | NC1(Cc2ccc(Cl)cc2)CCN(c2ncnc3[nH]ccc23)CC1 | -4.16% and 18.8% | inactive | inactive |  | 6.61 µM (active) | 7.42 µM (active) | 7.42 µM (active) | 5.25 µM (active) |  |  | 14.8 µM (active) | 
3 | CS(=O)(=O)c1ccc(C2=C(c3ccccc3)C(=O)OC2)cc1 | -5.73% | inactive | inactive | 95.1 | inactive | inactive | inactive | inactive | inactive | inactive |  | 
4 | CC(C)(C)c1nc(-c2cccc(NS(=O)(=O)c3c(F)cccc3F)c2F)c(-c2ccnc(N)n2)s1 |  | inactive | inactive | 98 |  |  |  |  |  |  |  | 26.9 µM (active)
5 | COc1cc2ncnc(Nc3ccc(F)c(Cl)c3)c2cc1NC(=O)/C=C/CN1CCCCC1 |  | inactive | inactive |  | 5.9 µM (active) | 2.95 µM (active) | 3.72 µM (active) | 8.33 µM (active) | 7.42 µM (active) |  | 8.33 µM (active) | 9.53 µM (active)
6 | Cc1ccc(NC(=O)Nc2cc(C(F)(F)F)ccc2F)cc1Nc1ccc2c(c1)NC(=O)/C2=C\c1ccc[nH]1 | -0.477% | inactive | inactive |  | 20.9 µM (active) | 16.6 µM (active) | 26.3 µM (active) | inactive | 20.9 µM (active) |  | 23.5 µM (active) | 
